Experimental data from the supplement of paper PMC10732440.
± gives the standard deviation of the averaged measurements.

Test system: Caenorhabditis elegans N2 infected with Nematocida parisii ERTm1
Test: progeny production relative to DMSO uninfected control; higher = more progeny despite microsporidia infection (inhibition of infection with low host toxicity)
Details: infection time 6 days; 40 µM
In short: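 Progeny production is reported as a percentage of spore-free vehicle wells and averaged across replicates. It was measured after bleach-synchronised wild-type C. elegans L1 larvae (100 per well) spent 6 days shaking at 21°C in K-medium with E. coli OP50, 15,000 N. parisii spores/μL and compound at 100 μM or 40 μM in 1% DMSO. Counting used Rose Bengal staining, flatbed scanning and WorMachine, and each compound and dose was tested three times.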

**Q.** OB1OCc2cc(Cl)ccc21 was tested. Which progeny production did it give?
**A.** 4.68 ± 1.6%

**Q.** FC(F)(F)Oc1ccc(Nc2ccc3cccc(Cl)c3n2)cc1 was tested. Which progeny production did it give?
**A.** 6.88 ± 1.5%

**Q.** Which progeny production does the source give for Cc1c(OCC(F)(F)F)ccnc1C[S+]([O-])c1nc2ccccc2[nH]1 (stereo unspecified) here?
**A.** 6.74 ± 4.3%

**Q.** Which progeny production does the source give for CC(C)Nc1ncnc2c1cnn2-c1ccc(Cl)cc1 here?
**A.** 8.31 ± 1.1%

**Q.** With COCCn1cnc2c(O)nc(Nc3ccccc3)nc21 as the compound, how does the progeny production read?
**A.** 8.43 ± 4.5%

**Q.** Which progeny production does the source give for O=C(Nc1ccc(F)cc1)c1nn(-c2ccccc2)c(=O)cc1Cl here?
**A.** 5.87 ± 3.4%

**Q.** CCc1ccccc1OCCN1CCCCCC1 was tested. Which progeny production did it give?
**A.** 7.17 ± 1.6%

**Q.** CCCNc1ccc(S(=O)(=O)Nc2cc(C)on2)cc1 was tested. Which progeny production did it give?
**A.** 3.09 ± 1.4%

**Q.** With O=C(Nc1ccc(Cl)c(C(F)(F)F)c1)C(CCCl)C(=O)Nc1ccc(Cl)c(C(F)(F)F)c1 as the compound, how does the progeny production read?
**A.** 7.13 ± 2.7%

**Q.** How did the progeny production turn out when CCCC(=O)OCCc1ccccc1 was run?
**A.** 5.19 ± 1.8%

**Q.** With Cc1nc2ccc(Cl)cc2c(-c2ccccc2)c1CC(=O)O as the compound, how does the progeny production read?
**A.** 6.84 ± 5.6%

**Q.** Which progeny production does the source give for C[C@@H](c1nc(-c2ccc(C#N)cc2)cs1)[C@](O)(Cn1cncn1)c1ccc(F)cc1F here?
**A.** 5.04 ± 1.2%

**Q.** For CCC[C@H](NC(=O)[C@@H]1[C@H]2CCC[C@H]2CN1C(=O)[C@@H](NC(=O)[C@@H](NC(=O)c1cnccn1)C1CCCCC1)C(C)(C)C)C(=O)C(=O)NC1CC1, which progeny production is on record?
**A.** 9.24 ± 1.8%

**Q.** How did the progeny production turn out when CCc1cc(Nc2cc(=O)n(CCN3CCN(C(=O)c4ccccc4)CC3)c(=O)[nH]2)ccc1C was run?
**A.** 5.16 ± 2.4%

**Q.** For O=C(Cn1cnc2ccccc2c1=O)Nc1ccccc1, which progeny production is on record?
**A.** 5.46 ± 4.2%

**Q.** Which progeny production does the source give for Cc1ccc(NC(=O)c2cc(Cl)ccc2O)cc1 here?
**A.** 8.65 ± 5.8%

**Q.** With CCc1nc2ccccn2c1C(=O)NCc1ccccc1 as the compound, how does the progeny production read?
**A.** 6.11 ± 1.7%

**Q.** COc1ccc(-n2cnc3cc(NCc4ccco4)ccc32)cc1 was tested. Which progeny production did it give?
**A.** 10 ± 2.1%

**Q.** Which progeny production does the source give for CONC(=N)c1ccc(-c2ccc(-c3ccc(C(=N)NOC)cc3)o2)cc1 here?
**A.** 5.44 ± 1.7%

**Q.** How did the progeny production turn out when CC(=O)O[C@H]1C[C@@]2(C)[C@@H](C[C@@H](O)[C@H]3[C@@]4(C)CC[C@@H](O)[C@@H](C)[C@@H]4CC[C@@]32C)/C1=C(\CCC=C(C)C)C(=O)O was run?
**A.** 6.24 ± 2.3%

**Q.** O=C(N[C@H](Cc1cccc2ccccc12)C(=O)NCCc1c[nH]cn1)C1Cc2ccccc2C1 was tested. Which progeny production did it give?
**A.** 7.87 ± 3.1%

Same assay, conditions: infection time 6 days; 100 µM

**Q.** For Cc1cc(C)n(O)c(=O)c1, which progeny production is on record?
**A.** 14.8 ± 8.8%

**Q.** Which progeny production does the source give for NC(=O)c1cnccn1 here?
**A.** 6.97 ± 1.1%

**Q.** For CC[C@@H](CO)NCCN[C@@H](CC)CO, which progeny production is on record?
**A.** 6.91 ± 5.6%

**Q.** How did the progeny production turn out when N#C/C(=C1/SC[C@H](c2ccc(Cl)cc2Cl)S1)n1ccnc1 was run?
**A.** 4.59 ± 2.5%

**Q.** C[C@H]1[C@@H](c2cccc(C(F)(F)F)c2)OC(=O)N1C(=O)NCc1cncc2ccccc12 was tested. Which progeny production did it give?
**A.** 7.48 ± 6.2%

**Q.** How did the progeny production turn out when CO[C@@]1(NC(=O)Cc2cccs2)C(=O)N2C(C(=O)O)=C(COC(N)=O)CS[C@@H]21 was run?
**A.** 7.7 ± 7.8%

**Q.** Which progeny production does the source give for Fc1ccc2c(/C=C/c3cccnc3)c[nH]c2c1 here?
**A.** 19.9 ± 9%

**Q.** With CCCCC(CC)CNC(=N)NC(=N)NCCCCCCNC(=N)NC(=N)NCC(CC)CCCC (stereo unspecified) as the compound, how does the progeny production read?
**A.** 24.3 ± 32%

**Q.** How did the progeny production turn out when COc1ccc(C[C@@H](C)[C@@H](C)Cc2ccc(OC)c(OC)c2)cc1OC was run?
**A.** 16 ± 4.1%

**Q.** For OCCC#Cc1nc(-c2ccc(F)cc2)c(-c2ccncc2)n1CCCc1ccccc1, which progeny production is on record?
**A.** 16.6 ± 12%

**Q.** With CC(C)(C)OC(=O)NCc1ccc(C(=O)N[C@H]2CCOC2=O)cc1 as the compound, how does the progeny production read?
**A.** 24.3 ± 18%

**Q.** Cc1ncc([N+](=O)[O-])n1CC(C)O (stereo unspecified) was tested. Which progeny production did it give?
**A.** 7.52 ± 8.6%

**Q.** How did the progeny production turn out when CC(=O)Nc1cc(NS(=O)(=O)c2ccc(Cl)cc2)cc2c(Cl)[nH]nc12 was run?
**A.** 8.68 ± 4%

**Q.** Which progeny production does the source give for CCc1oc2ccccc2c1C(=O)c1ccc(O)cc1 here?
**A.** 16.8 ± 0.54%

**Q.** For COc1ccc(NS(=O)(=O)c2ccc(Cl)s2)cn1, which progeny production is on record?
**A.** 15 ± 3%

**Q.** For CN(O)C(=O)c1cc2c(CN3CCC[C@H]3C(N)=O)cn(Cc3ccc(F)cc3)c2cn1, which progeny production is on record?
**A.** 11.1 ± 4.5%

**Q.** With Cc1c(N)cccc1Cn1ccc(OCCc2cccs2)cc1=O as the compound, how does the progeny production read?
**A.** 15.6 ± 15%

**Q.** With O=[N+]([O-])c1ccc2c(CCc3c[nH]c4ccccc34)c[nH]c2c1 as the compound, how does the progeny production read?
**A.** 35.7 ± 12%

**Q.** For C=C(C)n1c(=O)n(Cc2ccccc2C)c2ccccc21, which progeny production is on record?
**A.** 14.5 ± 10%

**Q.** OB1OCc2cc(Cl)ccc21 was tested. Which progeny production did it give?
**A.** 21.3 ± 17%

**Q.** Which progeny production does the source give for FC(F)(F)Oc1ccc(Nc2ccc3cccc(Cl)c3n2)cc1 here?
**A.** 11.1 ± 7.2%

**Q.** With Cc1c(OCC(F)(F)F)ccnc1C[S+]([O-])c1nc2ccccc2[nH]1 (stereo unspecified) as the compound, how does the progeny production read?
**A.** 11 ± 6.1%

**Q.** For CC(C)Nc1ncnc2c1cnn2-c1ccc(Cl)cc1, which progeny production is on record?
**A.** 4.15 ± 2.5%

**Q.** Which progeny production does the source give for COCCn1cnc2c(O)nc(Nc3ccccc3)nc21 here?
**A.** 17.6 ± 6.1%

**Q.** O=C(Nc1ccc(F)cc1)c1nn(-c2ccccc2)c(=O)cc1Cl was tested. Which progeny production did it give?
**A.** 14 ± 9.4%

**Q.** For CCc1ccccc1OCCN1CCCCCC1, which progeny production is on record?
**A.** 20.2 ± 6%

**Q.** CCCNc1ccc(S(=O)(=O)Nc2cc(C)on2)cc1 was tested. Which progeny production did it give?
**A.** 14 ± 3.8%

**Q.** With O=C(Nc1ccc(Cl)c(C(F)(F)F)c1)C(CCCl)C(=O)Nc1ccc(Cl)c(C(F)(F)F)c1 as the compound, how does the progeny production read?
**A.** 8.04 ± 5.6%

**Q.** Which progeny production does the source give for CCCC(=O)OCCc1ccccc1 here?
**A.** 11.9 ± 12%

**Q.** With Cc1nc2ccc(Cl)cc2c(-c2ccccc2)c1CC(=O)O as the compound, how does the progeny production read?
**A.** 13.8 ± 12%

**Q.** With C[C@@H](c1nc(-c2ccc(C#N)cc2)cs1)[C@](O)(Cn1cncn1)c1ccc(F)cc1F as the compound, how does the progeny production read?
**A.** 14.7 ± 10%

**Q.** With CCC[C@H](NC(=O)[C@@H]1[C@H]2CCC[C@H]2CN1C(=O)[C@@H](NC(=O)[C@@H](NC(=O)c1cnccn1)C1CCCCC1)C(C)(C)C)C(=O)C(=O)NC1CC1 as the compound, how does the progeny production read?
**A.** 10.3 ± 1.3%

**Q.** CCc1cc(Nc2cc(=O)n(CCN3CCN(C(=O)c4ccccc4)CC3)c(=O)[nH]2)ccc1C was tested. Which progeny production did it give?
**A.** 21 ± 12%

**Q.** With O=C(Cn1cnc2ccccc2c1=O)Nc1ccccc1 as the compound, how does the progeny production read?
**A.** 8.2 ± 5.5%

**Q.** How did the progeny production turn out when Cc1ccc(NC(=O)c2cc(Cl)ccc2O)cc1 was run?
**A.** 8.35 ± 5.3%

**Q.** How did the progeny production turn out when CCc1nc2ccccn2c1C(=O)NCc1ccccc1 was run?
**A.** 12.8 ± 11%

**Q.** COc1ccc(-n2cnc3cc(NCc4ccco4)ccc32)cc1 was tested. Which progeny production did it give?
**A.** 17.2 ± 0.88%

**Q.** For CONC(=N)c1ccc(-c2ccc(-c3ccc(C(=N)NOC)cc3)o2)cc1, which progeny production is on record?
**A.** 14.6 ± 6%

**Q.** CC(=O)O[C@H]1C[C@@]2(C)[C@@H](C[C@@H](O)[C@H]3[C@@]4(C)CC[C@@H](O)[C@@H](C)[C@@H]4CC[C@@]32C)/C1=C(\CCC=C(C)C)C(=O)O was tested. Which progeny production did it give?
**A.** 16.9 ± 9.1%

**Q.** O=C(N[C@H](Cc1cccc2ccccc12)C(=O)NCCc1c[nH]cn1)C1Cc2ccccc2C1 was tested. Which progeny production did it give?
**A.** 17.2 ± 4.5%
